Activity calls are given as the source filed them. Rule for the calls: active = hit-call score of the fitted dose curve at least 0.9, where 1 is the maximum; inactive = score below 0.9.
Experiment: APR_HepG2_StressKinase_1hr: Apredica 1-hour HepG2 Assay for Stress Kinase (AID 2282906)
Conditions: HepG2 stress kinase (phospho-c-Jun) imaging, actives raise or lower the signal
Experimental: APR_HepG2_1hr is a cell-based, multiplexed-readout assay that uses HepG2, a human liver cell line, with measurements taken at 1 hour after chemical dosing in a 384-well plate.APR_HepG2_StressKinase_1hr is one of 10 assay component(s) measured or calculated from the APR_HepG2_1hr assay. It is designed to make measurements of enzyme activity, a form of enzyme reporter, as detected with fluorescence intensity signals by HCS Fluorescent Imaging technology.Data from the assay component APR_HepG2_StressKinase_1hr was analyzed into 1 assay endpoint. This assay endpoint, APR_HepG2_StressKinase_1hr, was analyzed with bidirectional fitting relative to DMSO as the negative control and baseline of activity. Using a type of enzyme reporter, measures of protein for gain or loss-of-signal activity can be used to understand the signaling at the pathway-level as they relate to the gene . Furthermore, this assay endpoint can be referred to as a primary readout, because this assay has produced multiple assay endpoints where this one serves a signaling function. To generalize the intended target to other relatable targets, this assay endpoint is annotated to the cell cycle intended target family, where the subfamily is stress response.
Cells were treated with dimethyl sulfoxide (DMSO) as a solvent control at a final concentration of 0.5% v/v or with compounds in DMSO with a resulting final DMSO concentration of 0.5% v/v. Compound treatment was done at concentrations of 0.39, 0.78, 1.56, 3.12, 6.24, 12.5, 25, 50, 100, and 200 uM in duplicate on each plate. Cells were treated with compounds for 1, 24, or 72 hr. Carbonyl […] m-chloro-phenylhydrazone (CCCP) and taxol were used as positive controls for mitochondrial function and cytoskeletal stability, respectively; DMSO served as the negative control for this experiment. Cells were fixed by the direct addition of 50 uL formaldehyde in Hank's Balanced Salt Solution (HBSS) to a final concentration of 3.7%. After incubation in the fixation medium for 30 min at room temperature (293-298 K), cells were rinsed twice with HBSS and treated with cell permeabilization buffer (16 uL of 0.5% Triton X-100) for 10 min at room temperature (293-298 K) before labeling. For mitochondrial membrane potential and mitochondrial measurements, pre-fixed cells were incubated with 50 uL of MitoTracker Red CMXRos (Invitrogen) at a concentration of 250 nM for 30 min before fixation. In the remaining cases, post-fixed cells were labeled by incubation with a multiplexed mixture of primary antibodies in HBSS for 60 min at room temperature (293-298 K) to detect immunoreactivity of c-Jun (1:500), phospho-histone H3 (1:100), phospho-histone H2A.x (1:200), p53 (1:400), alpha-tubulin (1:200) and Hoechst 33342 (2 ug/mL). Cells were labeled for multiplexed imaging on two separate plates: a) Hoechst 33342, MitoTracker Red, phospho-histone H3, and alpha-tubulin, and b) Hoechst 33342, phospho-histone H2A.x, and c-Jun. A final rinse with HBSS (50 uL) was performed before analysis. The primary and secondary antibodies for the proteins were phospho-histone H3 (rabbit anti-phospho-histone H3 and FITC-donkey anti-rabbit IgG), phospho-histone H2A.x (mouse anti-phospho-histone H2A.x and FITC-donkey anti-mouse IgG), c-Jun (rabbit anti-phospho-c-Jun and Cy3-donkey anti-rabbit IgG), p53 (sheep anti-p53 and Cy5-donkey anti-sheep IgG), alpha-tubulin (mouse anti-alpha-tubulin and Cy5-donkey anti-mouse IgG). These antibodies are available as the CellCiphr HepG2 assay kit (Millipore).Digital images of each well were captured using a Cellomics ArrayScan VTI (Thermo Scientific Cellomics) (0.8 NA objective, 0.63x optical coupler, and XF-93 filter set) at 20x magnification. The images were acquired using the autofocus feature of the ArrayScan instrument, which entails the following steps. First, the camera focuses on channel 1 (Hoechst 33342), where nuclei are identified. Second, a Z offset of 1 um is used for capturing mitochondria (MitoTracker Red). […]

| SMILES | outcome | AC50 |
| --- | --- | --- |
| C#CCC1=C(C)C(OC(=O)C2C(C=C(C)C)C2(C)C)CC1=O (stereo not given) | inactive | – |
| CCOP(=S)(OCC)Oc1cc(C)nc(C(C)C)n1 | inactive | – |
| CCCCSP(=O)(SCCCC)SCCCC | inactive | – |
| FC(F)C(F)(F)OCC(Cn1cncn1)c1ccc(Cl)cc1Cl (stereo not given) | inactive | – |
| CC(C)=CC1C(C(=O)OCN2C(=O)C3=C(CCCC3)C2=O)C1(C)C (stereo not given) | inactive | – |
| Cc1ccn2nc(S(=O)(=O)Nc3c(F)cccc3F)nc2n1 | inactive | – |
| CCNc1nc(Cl)nc(NC(C)(C)C#N)n1 | inactive | – |
| CCOP(=S)(OCC)Oc1ccc2c(C)c(Cl)c(=O)oc2c1 | inactive | – |
| N#CSCSC#N | inactive | – |
| CCOP(=S)(OCC)Oc1ccc([N+](=O)[O-])cc1 | inactive | – |
| CC(C1CC1)C(O)(Cn1cncn1)c1ccc(Cl)cc1 (stereo not given) | inactive | – |
| CC1(C(=O)Nc2ccc(O)c(Cl)c2Cl)CCCCC1 | inactive | – |
| CCOP(=O)(OCC)Oc1cc(C)nc(C(C)C)n1 | inactive | – |
| CN(C)NC(=O)CCC(=O)O | inactive | – |
| COP(=O)(NC(C)=O)SC (stereo not given) | inactive | – |
| CCCSP(=O)(OCC)Oc1ccc(Br)cc1Cl (stereo not given) | inactive | – |
| CNC(=O)Oc1cccc2c1OC(C)(C)O2 | inactive | – |
| CC(COc1ccc(Oc2ccccc2)cc1)Oc1ccccn1 (stereo not given) | inactive | – |
| CC[C@H](C)[C@H]1O[C@]2(C=C[C@@H]1C)C[C@@H]1C[C@@H](C/C=C(\C)[C@@H](O[C@H]3C[C@H](OC)[C@@H](O[C@H]4C[C@H](OC)[C@@H](NC)[C@H](C)O4)[C@H](C)O3)[C@@H](C)/C=C/C=C3\CO[C@@H]4[C@H](O)C(C)=C[C@@H](C(=O)O1)[C@]34O)O2 | – | 17.6 µM (active) |
| CNC(=O)ON=C(C)SC | inactive | – |

| SMILES | outcome | AC50 |
| --- | --- | --- |
| Cc1cc(C2CC2)nc(Nc2ccccc2)n1 | inactive | – |
| C[N+]1(C)CCCCC1 | inactive | – |
| CCCCN(CC)c1c([N+](=O)[O-])cc(C(F)(F)F)cc1[N+](=O)[O-] | inactive | – |
| CC(Oc1cccc(Cl)c1)C(=O)O (stereo not given) | inactive | – |
| CCOP(=O)(NC(C)C)Oc1ccc(SC)c(C)c1 (stereo not given) | inactive | – |
| CCc1cccc(CC)c1N(COC)C(=O)CCl | inactive | – |
| COc1cc(OC)nc(Sc2cccc(Cl)c2C(=O)O)n1 | inactive | – |
| CC(=NC#N)N(C)Cc1ccc(Cl)nc1 | inactive | – |
| CN1COCN(Cc2cnc(Cl)s2)C1=N[N+](=O)[O-] | inactive | – |
| CCOP(=S)(Oc1cnc(C(C)(C)C)nc1)OC(C)C (stereo not given) | inactive | – |
| CCOP(=S)(OCC)OC(Cl)C(Cl)(Cl)Cl (stereo not given) | inactive | – |
| COP(=O)(OC)SCn1c(=O)oc2cc(Cl)cnc21 | inactive | – |
| CCC(=NOC/C=C/Cl)C1=C(O)CC(C2CCOCC2)CC1=O (stereo not given) | inactive | – |
| CCCSP(=O)(OCC)SCCC | inactive | – |
| C#CC(C)(C)NC(=O)c1cc(Cl)cc(Cl)c1 | inactive | – |
| CSc1nnc(C(C)(C)C)c(=O)n1N | inactive | – |
| CCC(CC)Nc1c([N+](=O)[O-])cc(C)c(C)c1[N+](=O)[O-] | inactive | – |
| Nc1nc(N)nc(NC2CC2)n1 | inactive | – |
| CN(C)C(=O)Nc1cccc(C(F)(F)F)c1 | inactive | – |
| COc1cccc(C(=O)NN(C(=O)c2cc(C)cc(C)c2)C(C)(C)C)c1C | inactive | – |
